The source made the active and inactive calls. Rule for the calls: active = hit-call score of the fitted dose curve at least 0.9, where 1 is the maximum; inactive = score below 0.9.

Consider 38 compounds from PubChem BioAssay (EPA / NIEHS).

CCAAT/enhancer-binding protein beta (Homo sapiens), sequence (P17676 whole entry, looked up): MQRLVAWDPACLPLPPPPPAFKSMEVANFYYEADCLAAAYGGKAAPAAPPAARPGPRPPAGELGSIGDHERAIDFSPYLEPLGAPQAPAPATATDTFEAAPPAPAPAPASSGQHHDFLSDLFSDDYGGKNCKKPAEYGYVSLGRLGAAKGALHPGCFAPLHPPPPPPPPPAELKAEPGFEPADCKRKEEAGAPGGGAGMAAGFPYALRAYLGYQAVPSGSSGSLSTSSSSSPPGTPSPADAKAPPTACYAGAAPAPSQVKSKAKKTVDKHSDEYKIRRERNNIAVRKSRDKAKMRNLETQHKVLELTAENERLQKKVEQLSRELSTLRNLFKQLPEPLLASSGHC

System in the first test: not listed separately
Put plainly: ATG_CRE_CIS: Attagene CIS-FACTORIAL HepG2 Assay for human cAMP Responsive Element (CRE) binding protein 3 (AID 2282926). Particulars: HepG2 CRE cis-reporter, Attagene multiplexed mRNA; actives raise or lower the signal. In a few lines:
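Liver-derived HepG2, transfected with a CRE-containing reporter panel, exposed 24 h; transcript levels sized and quantified by capillary electrophoresis of labelled amplicons; signal changes either way referenced to vehicle.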
Take `CCOCCOCCOCC`: the call was inactive.
Still for that read-out and setting: the result for `C=C1C[C@]23C[C@@]1(O)CC[C@H]2[C@@]12C=C[C@H](O)[C@@](C)(C(=O)O1)[C@H]2[C@@H]3C(=O)O` reads “inactive”.
As for `OCc1cccc(Oc2ccccc2)c1`, the outcome was inactive.
Regarding `C=CCN(CC=C)CC=C`, the result was inactive.
Still for that read-out and setting: the value for `CC(C)(N=C=O)c1cccc(C(C)(C)N=C=O)c1` was “inactive”; that for `C[Si]1(C)O[Si](C)(C)O[Si](C)(C)O1` was “inactive”; that for `CCOc1ccccc1O` was “inactive”.
By AC50 is commonly meant the concentration at which the activity in the assay is half-maximal. Take `Cc1cc(=O)oc2cc(N(C)C)ccc12`: the concentration at half-maximal activity (AC50) is 54.1 µM (active).
As to `CCCCOCC`, the compound was classed as inactive.
Consider `C1CCCCC1`, for which the result was inactive.
As to `CC1=CC[C@@]23C[C@@H]1C(C)(C)[C@@H]2CC[C@H]3C`, the compound was called inactive.
The same measure, in the same setting: the value for `O=C1NC2NC(=O)NC2N1` (stereo not drawn) was “inactive”; that for `Nc1ccc(NCCO)c([N+](=O)[O-])c1` was “inactive”.
Same read-out and setting: the value for `CC(C)(CO)[C@@H](O)C(=O)NCCC(=O)O` was “inactive”.
The same measure, in the same setting: the result for `C[Si](C)(C)O[Si](C)(C)C` reads “inactive”.

The target in a further test is CCAAT/enhancer-binding protein beta (Homo sapiens) (UniProt P17676). The experiment in a line: ATG_C_EBP_CIS: Attagene CIS-FACTORIAL HepG2 Assay for human CCAAT/Enhancer Binding Protein (C/EBP) beta (AID 2282927). Particulars: HepG2 Attagene cis-factorial transcription factor reporter; actives raise or lower the signal. The method in brief:
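Endogenous transcription factor activity in human liver HepG2 cells is inferred from induction of a CEBPB-linked reporter mRNA. Exposure lasts 24 h; activity is fitted in both directions relative to DMSO.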
For `CCOC(=O)CC(C)O` (stereo not drawn), the result was inactive.
As to `CCCC(=O)OCCc1ccccc1`, the result was inactive.
On the same count and under the same terms, the result for `CC1(C)O[C@@H]2[C@@H](CO[C@@]3(COS(N)(=O)=O)OC(C)(C)O[C@@H]23)O1` reads “inactive”; that for `[Cl][Au]([Cl])[Cl]`, “inactive”; that for `CCCCCC(C=O)=Cc1ccccc1`, “inactive”.
On the same count and under the same terms, the value for `C=CC(C)C#N` (stereo not drawn) was “inactive”.
On to `C[C@H]1O[C@@H](O[C@H]2[C@@H](O)C[C@H](O[C@H]3[C@@H](O)C[C@H](O[C@H]4CC[C@@]5(C)[C@H](CC[C@@H]6[C@@H]5C[C@@H](O)[C@]5(C)[C@@H](C7=CC(=O)OC7)CC[C@]65O)C4)O[C@@H]3C)O[C@@H]2C)C[C@H](O)[C@@H]1O`, for which the AC50 is 0.0593 µM (active).
Turning to `ClC(c1ccccc1)(c1ccccc1)c1ccccc1`, the result was inactive.
Same read-out and setting: the result for `O=c1c(O)c(-c2ccc(O)cc2)oc2cc(O)cc(O)c12` reads “inactive”; that for `CN1CCOCC1`, “inactive”; that for `CC/C=C\CC/C=C/CO`, “inactive”.
On the same count and under the same terms, the value for `CS(=O)(=O)c1ccc(C2=C(c3ccccc3)C(=O)OC2)cc1` was “inactive”.
As for `CC1C2CC(CC2C2CCCC(O)C2)C1(C)C` (stereo not drawn), the result was inactive.
Regarding `COC(=O)Nc1ccc(Cl)c(Cl)c1`, the result was inactive.
Still for that read-out and setting: the result for `CC(O)C1CCCCC1` (stereo not drawn) reads “inactive”.
For the compound `Oc1c(Cl)cc(Cl)c(Cl)c1Cc1c(O)c(Cl)cc(Cl)c1Cl`, the AC50 was 0.561 µM (active).
Consider `N#Cc1ccc(CC(=O)c2cccc(C(F)(F)F)c2)cc1`, for which the result was inactive.
Same read-out and setting: the value for `COS(=O)(=O)O` was “inactive”; that for `CCCCCCOC(=O)CCC` was “inactive”.
On the same count and under the same terms, the result for `COC(C)(C)CCCC(C)CC=O` (stereo not drawn) reads “inactive”; that for `CSCCC=O`, “inactive”.
The same measure, in the same setting: the result for `Brc1ccc(Br)c(Br)c1` reads “inactive”; that for `Cc1cc(C)nc(NS(=O)(=O)c2ccc(N)cc2)n1`, “inactive”; that for `CCOCCOCCOCC`, “inactive”.
As for `C=C1C[C@]23C[C@@]1(O)CC[C@H]2[C@@]12C=C[C@H](O)[C@@](C)(C(=O)O1)[C@H]2[C@@H]3C(=O)O`, the outcome was inactive.
As to `OCc1cccc(Oc2ccccc2)c1`, the result was inactive.
Take `C=CCN(CC=C)CC=C`: the result was inactive.
Still for that read-out and setting: the value for `CC(C)(N=C=O)c1cccc(C(C)(C)N=C=O)c1` was “inactive”; that for `C[Si]1(C)O[Si](C)(C)O[Si](C)(C)O1` was “inactive”.
Same read-out and setting: the result for `CCOc1ccccc1O` reads “inactive”.
For `Cc1cc(=O)oc2cc(N(C)C)ccc12`, the outcome was inactive.
Same read-out and setting: the value for `CCCCOCC` was “inactive”.
Same read-out and setting: the value for `C1CCCCC1` was “inactive”.
For `CC1=CC[C@@]23C[C@@H]1C(C)(C)[C@@H]2CC[C@H]3C`, the result was inactive.
The same measure, in the same setting: the result for `O=C1NC2NC(=O)NC2N1` (stereo not drawn) reads “inactive”; that for `Nc1ccc(NCCO)c([N+](=O)[O-])c1`, “inactive”; that for `CC(C)(CO)[C@@H](O)C(=O)NCCC(=O)O`, “inactive”.
Same read-out and setting: the result for `C[Si](C)(C)O[Si](C)(C)C` reads “inactive”.
